Compounds with a hit are over-represented: about 20% of the library has one in this group of screens.
Pf growth 96h: Primary qHTS for delayed death inhibitors of the malarial parasite plastid, 96 hour incubation; P. falciparum luciferase reporter growth, 96 h; Potency, µM (top dose mostly 28.7 µM), without a hit: top-dose activity change, negative = inhibition, usual class: inhibitors; 320,000 tested, 6.9% active; AID 504834, 2011; note: potency is the fitted concentration of half-maximal effect; % is set by controls: 0 for no effect and ±100 for the full control effect
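Infected RBCs, 2% Hct / 0.05% parasitemia final; luciferase-reporter P. falciparum; cpd 96 h, 37 C, 5% CO2; luciferase detection reagent; luminescence.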
Cycloheximide cs: Cycloheximide Counterscreen for Small Molecule Inhibitors of Shiga Toxin | max response, % | AID 2314, 2010 | cell reporter, cycloheximide protein synthesis inhibition counterscreen | 300,000 tested, 12% active; in the data active = max response mostly above about 13%, no sharp cut-off; inactive = mostly below about 14%; note: read at 38.3 µM for the half of the compounds with a filed dose; 0% is about no effect
Shiga inhibitor: A qHTS for Small Molecule Inhibitors of Shiga Toxin; Vero cells, Shiga toxin protein synthesis inhibition reporter; inhibition, % at 38.7 µM; 290,000 tested, 9.2% active; AID 2315, 2010; in the data active = inhibition mostly above about 28%, no sharp cut-off; inactive = mostly below about 43%; note: 0% is about no effect
Pf growth 48h: Primary qHTS for delayed death inhibitors of the malarial parasite plastid, 48 hour incubation | P. falciparum luciferase growth in erythrocytes, 48 h | Potency, µM (highest dose often 28.7 µM), without a hit: at the top dose activity change, negative = inhibition, usual class: inhibitors | 310,000 tested, 5.9% active | AID 504832, 2011; note: potency is the fitted concentration of half-maximal effect; % is set by controls: 0 for no effect and ±100 for the full control effect
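Cell-based growth assay: transgenic P. falciparum expressing firefly luciferase, cultured in red cells within RPMI 1640 containing 0.5% w/v Albumax, 24 mM bicarbonate and gentamycin. A drop in luciferase activity indicates inhibition.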
HCMV antiviral: qHTS Assay for inhibitors of the human cytomegalovirus (HCMV) | HFF cells, HCMV-luciferase reporter, 72 h; active compounds read low | activity change, negative = inhibition, % at 57.5 µM | 410,000 tested, 4.5% active | AID 1259415, 2018; in the data active = activity change below about -60%; inconclusive = no clear call, values can overlap the other calls; inactive = above about -39%; note: % is set by controls: 0 for no effect and ±100 for the full control effect
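Luciferase read-out from HCMV-luciferase-infected HFFs (MOI 1 PFU/cell) 72 h post infection at 37C; compounds added after 16 h cell attachment; activity normalized between buffer-only basal and Salinomycin (10uM) inhibitor controls.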
Active calls of the source: *; ? = inconclusive; · = no result given; + = active, no number; ! = not confirmed by another sample; [ ] = dose if it differs, or a comment. Unless noted, calls come from the whole dose curve; as a rule, active = well fitted inhibition curve with a large enough effect; inconclusive = small, poorly fitted or top-dose-only effect, or another doubt; inactive = no such curve, though single readings can be large or run the other way.

SMILES | Pf growth 96h | Cycloheximide cs | Shiga inhibitor | Pf growth 48h | HCMV antiviral
CC1(C)CC(=O)c2sc(NC(=O)CCS(=O)(=O)c3ccccc3)nc2C1 | -24.3% | 30.2* | 15.9 | 7.7% | ?
Clc1nnc(N/N=C/c2ccccc2)c2ccccc12 | 8.7% | 47.0* | 65.2 | · | 191.0
COc1ccc(NC(=O)C2CCN(S(C)(=O)=O)CC2)cc1OC | 14.8% | -2.3 | · | -1.2% | 4.7
CCOC(=O)c1sc2nc(-c3cccnc3)ccc2c1N | 22.3% | 49.9* | 84.2* | 191.0% | -4.5
Cc1ccc(/C=N\NC(=O)CCc2n[nH]c(=O)[nH]c2=O)o1 | -4.8% | 0.7 | -5.4 | 1.3% | -18.6
CC1=NN(c2ccccc2)C(=O)/C1=C\c1cc(C)n(C)c1C | 9.28µM* | 28.8* | 48.6* | ? | 45.3
CCOC(=O)c1[nH]c(C)c(C(=O)c2cc(F)ccc2F)c1C | · | 1.4 | -3.5 | 28.9% | -85.7*
CC(C)c1ccc(S(=O)(=O)c2nnn3c2nc(N2CCCCC2)c2sccc23)cc1 | · | · | · | · | 29.1
COc1ccc(C(=O)c2cn(Cc3ccc(F)cc3)c3ccc(C)cc3c2=O)cc1 | · | · | · | · | -17.4
COc1cccc(CC2(CO)CCCN(Cc3c(C)cc(C)cc3-n3cccn3)C2)c1 (centres undefined) | ? | 1.2 | -11.5 | ? | -68.8*
COc1ccc(-c2nc(CSCC(=O)N3CCN(c4ccc(F)cc4)CC3)c(C)o2)cc1 | · | · | · | · | -90.2*
CCOC(=O)N1CCN(S(=O)(=O)c2ccc(C(=O)Nc3nnc(CC)o3)cc2)CC1 | 0.0% | 9.4 | -14.0 | ? | 14.1
Cc1ccc(-n2ncc(C(=O)N3CCN(c4cc(Cl)ccc4C)CC3)c2C2CCN(C(=O)OC(C)(C)C)CC2)cc1 | · | · | · | · | 0.0
COc1cc(-c2cc3n(C)c(C)c(CCC(=O)NC4CCCCC4)c(=O)n3n2)cc(OC)c1OC | · | · | · | · | 152.3
Cc1ccc(-c2cc(C(=O)NCCc3ccccc3)c3ccccc3n2)cc1C | · | · | · | · | 11.4
NS(=O)(=O)c1ccc(NC(=O)c2c(Cl)cccc2Cl)cc1 | 4.6% | -3.2 | -4.4 | 48.8% | -13.8
COC(=O)c1[nH]c2ccc(C)cc2c1NC(=O)CN1CCN(C(=O)c2ccccc2)CC1 | -26.2% | 0.7 | -11.1 | ? | 11.4
COc1ccc(/C(N)=N/OC(=O)CC2CCCCC2)cc1 | 30.0% | 47.0* | 159.4* | 14.0% | -34.3
CCN(C)C1CN(Cc2cn(Cc3ccc(Cl)cc3)nn2)S(=O)(=O)C1 (centres undefined) | · | · | · | · | 5.1
Nc1ccc(-n2cnc3cc([N+](=O)[O-])ccc32)cc1 | 33.9% | 18.0* | 97.1* | 54.2% | 19.4
CN(C(=O)COC(=O)c1ccc2c(c1)OCO2)C1CCCCC1 | · | · | · | · | 28.7
CC1(C)CNC(=O)c2sc(N3CCOCC3)nc2C1 | 1.6%[5.75 µM] | -2.7 | -12.7 | ? | 1.1
COC(=O)C1=C(C)N=C2SC(C#N)=C(N)N2C1c1ccc(OCc2ccccc2)cc1 (centres undefined) | 11.7µM* | -1.5 | -14.6 | · | 29.4
COc1ccc(CCNC(=O)c2ccc(CS(=O)(=O)Cc3cccc(C)c3)o2)cc1OC | ? | -8.0 | 18.1 | -17.8% | +!
CSc1ccccc1NC(=O)c1ccco1 | ? | -1.8 | 2.0 | · | -24.3
SMILES | Pf growth 96h | Cycloheximide cs | Shiga inhibitor | Pf growth 48h | HCMV antiviral
CC(C)C(NC(=O)C(C(C)C)N(C)C)C(=O)N(C)C(C(=O)N1CCCC1C(=O)N1CCCC1C(=O)NCc1ccccc1)C(C)C (centres undefined) | · | · | · | · | -85.6*
CC1Cc2ccccc2N1C(=S)NC(=O)c1ccco1 (centres undefined) | -4.3% | 5.6 | 22.6 | 26.4% | 25.1
CC(C(=O)Nc1ccc2c(c1)OCCO2)N1Cc2ccccc2C1=O (centres undefined) | 3.1% | 21.2* | 31.1 | 45.4% | ?
CCOc1cc(NS(=O)(=O)CC)c(OCC)cc1NC(=O)c1ccco1 | · | 0.3 | -1.3 | ? | -77.4*
O=C(Nc1nn[nH]n1)c1cc(-c2ccc(Cl)c(Cl)c2Cl)nc2ccccc12 | 2.33µM* | 11.6 | -3.4 | -3.6% | 12.7
COc1ccccc1Nc1nc(-c2cccc([N+](=O)[O-])c2)cs1 | -10.0% | 46.7* | 59.4 | 70.0% | 5.9
Nc1nc(SCC(=O)c2cc(F)ccc2F)n[nH]1 | 1.9% | 3.0 | -1.1 | 0.0% | -13.0
COc1ccc(/C=C/C(=O)c2ccc(OC)cc2OC)cc1 | 1.69µM* | 37.2* | 47.7* | 3.01µM* | -30.2
Cc1ccc(NC(=S)NC(=O)/C=C/c2ccco2)c(O)c1 | 44.8%[1.15 µM] | 59.9* | 68.0 | 246.6% | -63.9*
COc1cccc(C(=O)NCCS(=O)(=O)N2CCCC(C)C2)c1 (centres undefined) | · | · | · | · | 14.3
O=C(CN1CCN(S(=O)(=O)c2ccccc2F)CC1)NC1CCCC1 | 15.3% | -0.5 | -2.9 | 9.6% | -2.0
CN1CCc2c(OCC(=O)N3CCCc4ccccc43)cccc2C1=O | ? | -2.3 | -2.5 | -0.3% | -11.3
CCc1ccccc1NC(=O)COC(=O)c1cccs1 | 2.1% | -2.4 | -5.0 | 10.6% | -8.7
O=C(CSc1nnnn1C1CCCCC1)NCc1cccs1 | 33.3% | 3.6 | 7.2 | 34.6% | -22.6
CC1CCCCN1C(=O)c1ccc(C(=O)N2CCCCC2C)cc1 (centres undefined) | ? | 10.2 | -17.2 | -3.2% | -2.6
CCCOc1ccc(N2C(=O)CC(SC(=N)N3N=C(c4ccccc4)CC3c3ccccc3)C2=O)cc1 (centres undefined) | -21.6% | -1.4 | -3.5 | 2.33µM* | 61.0
O=C1c2ccccc2COc2ccc(O)cc21 | 115.9% | 9.7 | 64.0 | 20.2% | 1.0
O=C(/C=C/c1ccco1)c1ccc(O)cc1 | 194.9% | 38.0* | 84.1 | 208.3% | ·
CC(=O)Nc1ccc(NC(=O)c2ccc(C3SCC(=O)N3CCc3ccccc3)cc2)cc1 (centres undefined) | 11.7µM* | -5.6 | -9.8 | -19.0% | -32.5
CCN(CC)c1ccc(C=Nc2ccc(N(C)C)cc2)c(O)c1 | ? | 53.6* | 90.6* | ? | ?
COc1ccc(-c2noc(CN(C(C)C)S(=O)(=O)c3ccc(Br)cc3)n2)cc1 | · | · | · | · | -6.0
COc1ccc(C2=Nn3c(nnc3-c3cccc(OC)c3OC)SC2)c(OC)c1 | · | -1.9 | -6.3 | · | ·
COc1ccc(C(=O)C(OC(=O)c2ccccc2Cl)c2ccccc2)cc1 (centres undefined) | ? | 27.9* | 82.9* | 71.0% | 12.0
CSc1nc(-c2ccc(Cl)cc2)nn1S(=O)(=O)c1ccc(Cl)cc1 | -10.4% | 7.1 | 14.3 | 30.9% | ?
CCc1cccc(NC(=O)c2cnn(-c3ccccc3)c2C)c1 | 89.5% | 44.9* | 136.5* | 94.2% | 121.5
OCCNCCCCOc1ccc(OCc2ccccc2)cc1 | 29.0% | 33.6* | 85.8* | -18.7% | 46.9
COc1ccc(NC(=S)NN2CCN(C)CC2)cc1OC | 2.33µM* | -2.2 | -5.7 | 24.3% | -37.0
